Test results taken from paper PMC12820563, “FoxP3 forms a head-to-head dimer in vivo and stabilizes its multimerization on adjacent microsatellites”.
In all, about 16,000 sequences were measured (“rpm ratio (pull-down/input)”: median about 0.5, highest 2% from about 5.5 on). Shown is part of a subset that was picked to be rich in the highest values.

target: T1, MBP-FoxP3dN (Mus musculus, UniProt Q99JB6 188-423); assay: PD-seq (MBP pull-down with sequencing); 20 mM Tris-HCl pH 7.5, 100 mM NaCl, 1.5 mM MgCl2, 0.4 uM protein, 0.1 uM dsDNA library, 30 min, room temperature, amylose pull-down; high values mean tight binding; conditions: protein: recombinant; tags: His6-MBP; chain copies: 2; dsDNA, one strand shown
T1 sequence: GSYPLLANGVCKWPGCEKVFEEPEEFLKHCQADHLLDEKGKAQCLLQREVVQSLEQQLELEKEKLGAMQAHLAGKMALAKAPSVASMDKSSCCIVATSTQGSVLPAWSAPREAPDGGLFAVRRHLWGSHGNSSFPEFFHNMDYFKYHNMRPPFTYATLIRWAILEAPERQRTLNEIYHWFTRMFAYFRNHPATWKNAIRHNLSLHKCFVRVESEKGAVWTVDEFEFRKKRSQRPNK
How it was run: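 A fragment of mouse FoxP3 or FoxP1 without its N-terminus, carrying a His6-MBP tag and produced in E. coli, was combined at 0.4 µM with a 0.1 µM degenerate double-stranded DNA library filled in with Klenow. The mixture sat for 30 min at room temperature in Tris pH 7.5 buffer containing NaCl and MgCl2. Protein–DNA complexes were captured on amylose resin, washed three times, and the DNA was freed with proteinase K, barcoded by PCR and sequenced on Illumina. Binding is expressed as reads-per-million enrichment of pull-down over input, with replicates pooled.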

Sequence | binding signal
GATGATTGTTCTCCCAGCTGATGAATTATGCATGTCGAGTAAACAAATTTTCCTAATCTTTCTGTTCAAGCGCCATCTAC | 6.46 RPM ratio (pull-down/input)
GATGATTGTTCTCCCAGCTGATGAATTAGATCATTCGAGTAAACAAATTTTCCTAATCTTTCTGTTCAAGCGCCATCTAC | 0.534 RPM ratio (pull-down/input)
GATGATTGTTCTCCCAGCTGATGAATTATGCAAATCGAGTAAACAAATTTTCCTAATCTTTCTGTTCAAGCGCCATCTAC | 1.16 RPM ratio (pull-down/input)
GATGATTGTTCTCCCAGCTGATGAATTTGTGATGTCGAGTAAACAAATTTTCCTAATCTTTCTGTTCAAGCGCCATCTAC | 5.62 RPM ratio (pull-down/input)
GATGATTGTTCTCCCAGCTGATGAATTAGTTTCTTCGAGTAAACAAATTTTCCTAATCTTTCTGTTCAAGCGCCATCTAC | 2.72 RPM ratio (pull-down/input)
GATGATTGTTCTCCCAGCTGATGAATTTTGTGATTCGAGTAAACAAATTTTCCTAATCTTTCTGTTCAAGCGCCATCTAC | 5.26 RPM ratio (pull-down/input)
GATGATTGTTCTCCCAGCTGATGAATTACACTATTCGAGTAAACAAATTTTCCTAATCTTTCTGTTCAAGCGCCATCTAC | 0.606 RPM ratio (pull-down/input)
GATGATTGTTCTCCCAGCTGATGAATTCTAGCCTTCGAGTAAACAAATTTTCCTAATCTTTCTGTTCAAGCGCCATCTAC | 1.89 RPM ratio (pull-down/input)
GATGATTGTTCTCCCAGCTGATGAATTGCGCGTGTCGAGTAAACAAATTTTCCTAATCTTTCTGTTCAAGCGCCATCTAC | 4.88 RPM ratio (pull-down/input)
GATGATTGTTCTCCCAGCTGATGAATTGTGTAATTCGAGTAAACAAATTTTCCTAATCTTTCTGTTCAAGCGCCATCTAC | 3.19 RPM ratio (pull-down/input)
GATGATTGTTCTCCCAGCTGATGAATTTCTAATCTCGAGTAAACAAATTTTCCTAATCTTTCTGTTCAAGCGCCATCTAC | 0.288 RPM ratio (pull-down/input)
GATGATTGTTCTCCCAGCTGATGAATTACGATCATCGAGTAAACAAATTTTCCTAATCTTTCTGTTCAAGCGCCATCTAC | 0.571 RPM ratio (pull-down/input)
GATGATTGTTCTCCCAGCTGATGAATTTTCCCATTCGAGTAAACAAATTTTCCTAATCTTTCTGTTCAAGCGCCATCTAC | 0.252 RPM ratio (pull-down/input)
GATGATTGTTCTCCCAGCTGATGAATTATGTATATCGAGTAAACAAATTTTCCTAATCTTTCTGTTCAAGCGCCATCTAC | 5.96 RPM ratio (pull-down/input)
GATGATTGTTCTCCCAGCTGATGAATTTGTGTGGTCGAGTAAACAAATTTTCCTAATCTTTCTGTTCAAGCGCCATCTAC | 5.5 RPM ratio (pull-down/input)
GATGATTGTTCTCCCAGCTGATGAATTTTGCATCTCGAGTAAACAAATTTTCCTAATCTTTCTGTTCAAGCGCCATCTAC | 7.18 RPM ratio (pull-down/input)
GATGATTGTTCTCCCAGCTGATGAATTTGGATACTCGAGTAAACAAATTTTCCTAATCTTTCTGTTCAAGCGCCATCTAC | 1.85 RPM ratio (pull-down/input)
GATGATTGTTCTCCCAGCTGATGAATTGTTAAAATCGAGTAAACAAATTTTCCTAATCTTTCTGTTCAAGCGCCATCTAC | 0.291 RPM ratio (pull-down/input)
GATGATTGTTCTCCCAGCTGATGAATTGTATCTGTCGAGTAAACAAATTTTCCTAATCTTTCTGTTCAAGCGCCATCTAC | 1.2 RPM ratio (pull-down/input)
GATGATTGTTCTCCCAGCTGATGAATTTCGCATGTCGAGTAAACAAATTTTCCTAATCTTTCTGTTCAAGCGCCATCTAC | 5.75 RPM ratio (pull-down/input)
GATGATTGTTCTCCCAGCTGATGAATTTATGATATCGAGTAAACAAATTTTCCTAATCTTTCTGTTCAAGCGCCATCTAC | 1.11 RPM ratio (pull-down/input)
GATGATTGTTCTCCCAGCTGATGAATTAGGCGCCTCGAGTAAACAAATTTTCCTAATCTTTCTGTTCAAGCGCCATCTAC | 1.35 RPM ratio (pull-down/input)
GATGATTGTTCTCCCAGCTGATGAATTTGTGCCTTCGAGTAAACAAATTTTCCTAATCTTTCTGTTCAAGCGCCATCTAC | 4.02 RPM ratio (pull-down/input)
GATGATTGTTCTCCCAGCTGATGAATTGTGTGTGTCGAGTAAACAAATTTTCCTAATCTTTCTGTTCAAGCGCCATCTAC | 5.21 RPM ratio (pull-down/input)

Sequence | binding signal
GATGATTGTTCTCCCAGCTGATGAATTTCAGCAATCGAGTAAACAAATTTTCCTAATCTTTCTGTTCAAGCGCCATCTAC | 1.94 RPM ratio (pull-down/input)
GATGATTGTTCTCCCAGCTGATGAATTCTGTTAGTCGAGTAAACAAATTTTCCTAATCTTTCTGTTCAAGCGCCATCTAC | 5.31 RPM ratio (pull-down/input)
GATGATTGTTCTCCCAGCTGATGAATTTTGCCTTTCGAGTAAACAAATTTTCCTAATCTTTCTGTTCAAGCGCCATCTAC | 5.56 RPM ratio (pull-down/input)
GATGATTGTTCTCCCAGCTGATGAATTGCAACCATCGAGTAAACAAATTTTCCTAATCTTTCTGTTCAAGCGCCATCTAC | 4.48 RPM ratio (pull-down/input)
GATGATTGTTCTCCCAGCTGATGAATTTTCTGTTTCGAGTAAACAAATTTTCCTAATCTTTCTGTTCAAGCGCCATCTAC | 0.343 RPM ratio (pull-down/input)
GATGATTGTTCTCCCAGCTGATGAATTACCAGGCTCGAGTAAACAAATTTTCCTAATCTTTCTGTTCAAGCGCCATCTAC | 0.357 RPM ratio (pull-down/input)
GATGATTGTTCTCCCAGCTGATGAATTCGAGATATCGAGTAAACAAATTTTCCTAATCTTTCTGTTCAAGCGCCATCTAC | 0.404 RPM ratio (pull-down/input)
GATGATTGTTCTCCCAGCTGATGAATTTGTTAGGTCGAGTAAACAAATTTTCCTAATCTTTCTGTTCAAGCGCCATCTAC | 5.73 RPM ratio (pull-down/input)
GATGATTGTTCTCCCAGCTGATGAATTTTTCCGTTCGAGTAAACAAATTTTCCTAATCTTTCTGTTCAAGCGCCATCTAC | 0.238 RPM ratio (pull-down/input)
GATGATTGTTCTCCCAGCTGATGAATTTTGAGCATCGAGTAAACAAATTTTCCTAATCTTTCTGTTCAAGCGCCATCTAC | 0.906 RPM ratio (pull-down/input)
GATGATTGTTCTCCCAGCTGATGAATTCCGCATTTCGAGTAAACAAATTTTCCTAATCTTTCTGTTCAAGCGCCATCTAC | 6.33 RPM ratio (pull-down/input)
GATGATTGTTCTCCCAGCTGATGAATTGGCATTCTCGAGTAAACAAATTTTCCTAATCTTTCTGTTCAAGCGCCATCTAC | 3.49 RPM ratio (pull-down/input)
GATGATTGTTCTCCCAGCTGATGAATTTCGAACCTCGAGTAAACAAATTTTCCTAATCTTTCTGTTCAAGCGCCATCTAC | 0.301 RPM ratio (pull-down/input)
GATGATTGTTCTCCCAGCTGATGAATTGTGTATATCGAGTAAACAAATTTTCCTAATCTTTCTGTTCAAGCGCCATCTAC | 6.5 RPM ratio (pull-down/input)
GATGATTGTTCTCCCAGCTGATGAATTTTTTATGTCGAGTAAACAAATTTTCCTAATCTTTCTGTTCAAGCGCCATCTAC | 0.31 RPM ratio (pull-down/input)
GATGATTGTTCTCCCAGCTGATGAATTCAGCTGTTCGAGTAAACAAATTTTCCTAATCTTTCTGTTCAAGCGCCATCTAC | 1.19 RPM ratio (pull-down/input)
GATGATTGTTCTCCCAGCTGATGAATTTTTCTACTCGAGTAAACAAATTTTCCTAATCTTTCTGTTCAAGCGCCATCTAC | 0.279 RPM ratio (pull-down/input)
GATGATTGTTCTCCCAGCTGATGAATTACCATAATCGAGTAAACAAATTTTCCTAATCTTTCTGTTCAAGCGCCATCTAC | 0.448 RPM ratio (pull-down/input)
GATGATTGTTCTCCCAGCTGATGAATTGCATTCGTCGAGTAAACAAATTTTCCTAATCTTTCTGTTCAAGCGCCATCTAC | 3.88 RPM ratio (pull-down/input)
GATGATTGTTCTCCCAGCTGATGAATTCCCGCCTTCGAGTAAACAAATTTTCCTAATCTTTCTGTTCAAGCGCCATCTAC | 2.93 RPM ratio (pull-down/input)
GATGATTGTTCTCCCAGCTGATGAATTTCTGCTGTCGAGTAAACAAATTTTCCTAATCTTTCTGTTCAAGCGCCATCTAC | 0.378 RPM ratio (pull-down/input)
GATGATTGTTCTCCCAGCTGATGAATTCTATTAATCGAGTAAACAAATTTTCCTAATCTTTCTGTTCAAGCGCCATCTAC | 0.561 RPM ratio (pull-down/input)
GATGATTGTTCTCCCAGCTGATGAATTAATCTTGTCGAGTAAACAAATTTTCCTAATCTTTCTGTTCAAGCGCCATCTAC | 0.322 RPM ratio (pull-down/input)
